Assay results: PubChem BioAssay (NCI)
About 79,000 compounds went through this panel and 15% of them were active in at least one assay; those are over-represented in the sample as a whole. Cut-off read from the data, not from the text of the source: active = growth inhibition above about 70%; inactive = the rest.

Assays:
[1] = NCI Yeast Anticancer Drug Screen. Data for the rad50 strain (AID 155);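 note: 0% = growth of vehicle-only cultures of the same strain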; details: S. cerevisiae rad50 strain growth inhibition; at 50.0 µM; active compounds read high
How it was run: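 Readout: growth inhibition relative to vehicle-treated cultures. Compound exposure was carried out in a genetically defined yeast strain deficient in DNA damage repair.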

[2] = NCI Yeast Anticancer Drug Screen. Data for the mec2-1 strain (AID 157); details: S. cerevisiae mec2-1 strain, at 50.0 µM, active compounds read high
How it was run: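 Vehicle-treated cultures served as reference for growth inhibition of compound-exposed mec2-1 yeast.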

[3] = NCI Yeast Anticancer Drug Screen. Data for the sgs1 mgt1 strain (AID 161);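 note: 0% = growth of cultures given vehicle only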; details: S. cerevisiae sgs1 mgt1 strain, at 50.0 µM, active compounds read high
How it was run: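 Genetically altered yeast, compound exposure, growth inhibition relative to vehicle.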

[4] = NCI Yeast Anticancer Drug Screen. Data for the cln2 rad14 strain (AID 165);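 note: 0% = growth equal to vehicle treated cultures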; details: S. cerevisiae cln2 rad14 strain, at 50.0 µM, active compounds read high
How it was run: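 Each compound was tested on cln2 rad14 yeast. Inhibition of growth was calculated against vehicle-exposed controls.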

[5] = NCI Yeast Anticancer Drug Screen. Data for the bub3 strain (AID 167); details: S. cerevisiae bub3 mutant strain, at 50.0 µM, active compounds read high
How it was run: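 Readout: yeast growth inhibition, expressed relative to vehicle-only wells. The test organism is a mutant strain from a panel with lesions in DNA repair or checkpoint genes.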

[6] = NCI Yeast Anticancer Drug Screen. Data for the mlh1 rad18 strain (AID 175); details: S. cerevisiae mlh1 rad18 strain growth inhibition; at 50.0 µM; active compounds read high
How it was run: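 Vehicle-treated cultures served as the reference for growth inhibition in a yeast strain carrying DNA damage repair alterations exposed to each compound.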

Measured: growth inhibition

Clc1cc(/C=C/c2ccccc2)c2ccccc2n1
inactive: [1] 25.9% | [2] -0.05% | [3] 12.6% | [4] -7.5% | [5] -4.65% | [6] 22.3%

C1=NCCN=Cc2ccccc2O/N=N/Oc2ccccc21
inactive: [1] -14.9% | [2] -1.95% | [3] -0.85% | [4] -44.4% | [5] 15.4% | [6] -4.7%

C=CCNc1ccc(Cl)cc1Cl
inactive: [1] -3.5% | [2] -6.25% | [3] -21.9% | [4] -54.4% | [5] -8.75% | [6] 12.6%

CCC1N(C)CCCN1C
inactive: [1] 9.25% | [2] -2.9% | [3] 10.2% | [4] 0.95% | [5] 0.9% | [6] 6.55%

O=C1C2=C(CCCC2)Nc2cccc3ncn1c23
inactive: [1] -25.9% | [2] -39% | [3] -56.8% | [4] -20.4% | [5] -38.4% | [6] -40.2%

COC(=O)CCC(=O)NC1=C(NCc2ccccc2)C(=O)c2ccccc2C1=O
inactive: [1] 26.8% | [2] 12.8% | [3] 31.1% | [4] 36% | [5] 38.9% | [6] 13.6%

Cc1ccc(S(=O)(=O)n2oc(N)c(Cc3ccccc3)c2=O)cc1
inactive: [1] -25.4% | [2] -0.15% | [3] 7.8% | [4] -23.5% | [5] 19.2% | [6] -2.55%

CCCCCCCC(CCCCCCC)C(=O)OCCO
inactive: [1] -7.4% | [2] -7.9% | [3] 3.7% | [4] -21.8% | [5] -4.95% | [6] -5.6%

CN(C)c1cccc([N+](=O)[O-])c1
inactive: [1] -54.5% | [2] -11% | [3] -44.6% | [4] -32.5% | [5] -35.4% | [6] -48.8%

CC(C)C(CNC(=S)Nc1ccccc1)(c1ccccc1)c1ccccc1
inactive: [1] 6.9% | [2] 13.1% | [3] 5.25% | [4] 1.85% | [5] 8.95% | [6] 12.8%

COC1=CC(=O)C(C2OC(=O)C(Cl)=C2Cl)=CC1=O (stereo not drawn)
inactive: [1] 8.1% | [2] 7.3% | [3] -2.45% | [4] -11.4% | [5] 16.6% | [6] 13.2%

CN(c1ccc(Br)cc1)c1nc(N)nc(N)c1N=O
inactive: [1] 16.4% | [2] -10.6% | [3] 5.05% | [4] -98.6% | [5] 5.2% | [6] -1.8%

O=P(c1ccccc1)(c1ccccc1)c1ccccc1OCCOCCOc1ccccc1P(=O)(c1ccccc1)c1ccccc1
inactive: [1] -7.2% | [2] -3.75% | [3] 5.9% | [4] -16.8% | [5] 0.35% | [6] 13.9%

O=C(COCC(=O)N/N=C/c1ccc(O)cc1)N/N=C/c1ccc(O)cc1
inactive: [1] -10.4% | [2] 22.2% | [3] 31.8% | [4] -11.9% | [5] 18.1% | [6] 26.3%

CCOC(=O)c1c(C)c2c(n1Cc1ccccc1)CCCC2=O
inactive: [1] 15.5% | [2] 11.4% | [3] 38.5% | [4] 12.7% | [5] 23.9% | [6] 19.4%

O=S1c2ccccc2N=C(c2ccc3ccccc3c2)CC1C1=CC=CCC1 (stereo not drawn)
inactive: [1] -27.4% | [2] -33.1% | [3] -3.1% | [4] -2.65% | [5] 3.85% | [6] -11.8%

COc1c(OC)c(C(C)C)c2c(c1C(=O)O)C(=O)OC2=O
inactive: [1] -5.6% | [2] 10.9% | [3] 11.2% | [4] -14.9% | [5] -7.5% | [6] -7.75%

O=C(c1c(F)c(F)c(F)c(F)c1F)n1c(=O)[nH]c2ccccc21
inactive: [1] -18.2% | [2] 13.2% | [3] -10.2% | [4] -12.1% | [5] 23.3% | [6] -27.4%

CC1=CCCCC1(C)/C(C)=N/Nc1ccc([N+](=O)[O-])cc1[N+](=O)[O-] (stereo not drawn)
inactive: [1] 2.05% | [2] 7.3% | [3] 2.8% | [4] 2.75% | [5] -1.4% | [6] -15.3%

CCCCCCCCCCCCCCCCCCNc1nc(=O)n(C2CC(O)C(COP(=O)(O)O)O2)cc1F (stereo not drawn)
inactive: [1] 12.9% | [2] 12.6% | [3] 16.8% | [4] 17% | [5] 9.25% | [6] -23%

Cc1c(Cl)ccc2c1NC(=O)C2(O)C1Cc2ccccc2C1=O (stereo not drawn)
inactive: [1] 44.5% | [2] 21.1% | [3] 37.5% | [4] 34% | [5] 15.1% | [6] 28%

O/N=C1/CCSc2ccccc21
inactive: [1] 21% | [2] -8.9% | [3] 17.1% | [4] 16.2% | [5] 28.4% | [6] 8.25%

c1ccc(N2CCN(CCCN3CCc4c([nH]c5ccccc45)C3c3cccnc3)CC2)cc1 (stereo not drawn)
inactive: [1] -5.55% | [2] -18.1% | [3] -18.8% | [4] 14.1% | [5] -7.9% | [6] -1.8%

O=C(Nc1ccccc1)C1CC2C=CC1C2 (stereo not drawn)
inactive: [1] 2.3% | [2] -4.3% | [3] 4% | [4] -3.9% | [5] -7.3% | [6] 1.55%

COc1ccc(N=N/C(=N/NC(=O)c2ccccc2)c2ccc(N(CCC#N)CCC#N)cc2C)cc1
inactive: [1] -4.35% | [2] -13.5% | [3] -22.8% | [4] -7.2% | [5] -23.1% | [6] -44.5%

CC1=C(C)Cc2c(-c3ccccc3)oc(-c3ccccc3)c2C1
inactive: [1] -13.3% | [2] -12.4% | [3] 0.7% | [4] 25.8% | [5] -7.95% | [6] -16.4%

COc1cc(OC)c(OC)cc1/C=N/N=C(\N)NO
inactive: [1] -12.3% | [2] 0.5% | [3] -1.95% | [4] 3.05% | [5] -13.1% | [6] -10.4%

O=[N+]([O-])c1ccccc1N/N=C/c1ccccc1
inactive: [1] -10.2% | [2] 7.1% | [3] 2.6% | [4] -65.9% | [5] 8.35% | [6] 10.8%

CN1C(=O)C=C(C=Nc2ccc(-c3ccccc3)cc2)C2CCCCC21 (stereo not drawn)
inactive: [1] 0.85% | [2] -8.75% | [3] -8.05% | [4] 6.55% | [5] 11.5% | [6] 6.75%

S=c1c2ccccc2c(=S)n2n1CC=CC2
inactive: [1] 7.6% | [2] 6.95% | [3] 2.3% | [4] 0% | [5] 16.8% | [6] 15.7%

CCOC(=O)c1cnc2ccccn2c1=O
inactive: [1] 5.15% | [2] 6.15% | [3] 7.3% | [4] 7.2% | [5] -18% | [6] -2.25%

O=C1C(O)CCN1C1CCCCC1 (stereo not drawn)
inactive: [1] 10.7% | [2] -6.95% | [3] -0.3% | [4] -2.85% | [5] 4.55% | [6] 0.2%

COC(=O)/C(=C\c1ccccc1[N+](=O)[O-])c1ccc2c(c1)OCO2
inactive: [1] 23.6% | [2] -10.1% | [3] 3.2% | [4] -38.5% | [5] 9.6% | [6] 14.4%

NC(=O)[C@H]1CC2CCC1C2 (stereo partly drawn)
inactive: [1] 6.75% | [2] -1.75% | [3] 3.4% | [4] 5% | [5] 11.3% | [6] 6%

CC(C)(CO)NCC(O)CS(=O)(=O)O (stereo not drawn)
inactive: [1] -30.8% | [2] -16.6% | [3] -9% | [4] -61% | [5] 4.25% | [6] 0.4%

Cc1ccnc(=O)[nH]1
inactive: [1] -2.45% | [2] -0.2% | [3] 11.8% | [4] 8.45% | [5] 1.75% | [6] 29.9%

O=C(OCC(O)C(O)C(O)C(O)COC(=O)c1ccccc1)c1ccccc1 (stereo not drawn) (tested in a mixture with another compound)
inactive: [1] -0.9% | [2] 3.6% | [3] -0.75% | [4] -29.6% | [5] 0.85% | [6] 12.2%

C[P+](C)(C)c1ccccc1
inactive: [1] -16.6% | [2] 4% | [3] 4.95% | [4] -22.2% | [5] 3.15% | [6] -3.7%
